About 83,000 compounds went through this panel and 20% of them were active in at least one assay; those are over-represented in the sample as a whole.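 96-well plates, one dose, 48 hours. Percent growth reported; active if below 10.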 Unmarked numbers belong to inactive results. Calls of active or inactive are those of the source.

The test system of the assay is UACC-62 melanoma. As to the kind of experiment: NCI-60 one-dose screen, 48 h (100 = growth as untreated, 0 = no growth, -100 = all killed). To be noted: 10 µM unless noted.
`NC(=O)c1c(NC(=O)c2ccc(Cl)cc2)sc2c1CCC(=O)C2`: the growth was 61.9%.

`COc1ccc(/C(C)=C(\c2ccc(OCCN3CCCCCC3)cc2)c2ccc(OC(=O)c3ccccc3)cc2)cc1`: the growth was 19.1%.

For the compound `Clc1ccc(-c2cn3ccsc3n2)c(Cl)c1Cl`, the growth is 67.7%.

As for `COc1ccc(Cl)cc1Nc1nc(C(F)(F)F)ccc1C(=O)N/N=C/c1ccccc1Cl`, the growth was 8.19% (active).

Consider `Cc1cc(C)cc(Nc2ccc([N+](=O)[O-])c(NCCN3CCOCC3)n2)c1`, for which the growth was 36.6%.

Turning to `C=CCn1c(SCC(=O)Nc2ccc(C(=O)/C=C/c3cc(OC)c(OC)c(OC)c3)cc2)nnc1-c1cc(-c2ccc(OC)cc2)nc2ccccc12`, the growth is 90.1%.

As to `C#CCOc1cccc(-c2ncc3cc(NC(=O)CCl)ccc3n2)c1`, the growth was -6.06% (active).

On to `Cn1cc(-c2nn3cc(-c4ccccc4)nc3s2)c2ccccc21`, for which the growth is 54%.

Turning to `Cc1cc2nc3c4ccccc4n(CCN(C)C)c3nc2cc1C`, the growth was 36.2%.

`CCC(C)Nc1ccc(NC(C)CC)cc1` (stereo not given): the growth is 87.1%.

For `O=C(CCCCCCN1CC(=O)N2[C@@H](C3CCCCC3)c3[nH]c4ccccc4c3C[C@H]2C1=O)NO`, the growth was 35.3%.

Take `C(/C=C/c1ccccc1)=Nc1ccc(CCc2ccc(N=C/C=C/c3ccccc3)cc2)cc1`: the growth is 73.6%.

Turning to `Cc1c2ccccc2nc2c1ccc1cccnc12`, the growth is 94.6%.

As to `Cc1ncc(C(=O)Nc2ccc(CN3CCN(C)CC3)c(C(F)(F)F)c2)cc1C#Cc1cnc(N)c2cnccc12`, the growth was -65.2% (active).

For the compound `CC(C)(C)C(=O)/C=C/c1ccc([N+](=O)[O-])cc1`, the growth is 74.4%.

`N#Cc1c(-c2ccccc2)nc2c(c(-c3ccccc3)nn2-c2ccccc2)c1-c1ccc(N2CCOCC2)cc1`: the growth is 106%.

As for `Cc1ccc(C)n1/C=C/n1c(C)ccc1C`, the growth was 98.8%.

`CN(C)Cc1ccc(C(=O)Nc2ccc3ncnc(Nc4ccc(Oc5cccc(F)c5)c(Cl)c4)c3c2)cc1`: the growth is -20.1% (active).

As for `O=c1[nH]cnc2c1C(c1ccc(Br)cc1)c1sc3c(F)cccc3c1O2` (stereo not given), the growth was 82.5%.

`CS(=O)(=O)Nc1cncc(-c2ccc3ncnc(Nc4ccc(F)c(Cl)c4)c3c2)c1`: the growth was 34.6%.

Regarding `Cc1cc(N2CCN(C)CC2)nc(NCc2cc(Nc3ccnc4cc(Cl)ccc34)ccc2F)n1`, the growth was -59.1% (active).

For `COc1ccc(-c2ccc(=O)oc2C#Cc2cc(OC)c(OC)c(OC)c2)cc1O`, the growth was 14.8%.

On to `COc1cc(/C=C2\C(=O)N(c3c(Cl)cccc3Cl)c3ccccc32)cc(OC)c1OCCCCCCn1c2ccccc2c(=O)c2ccccc21`, for which the growth is 93.3%.

For `CC/C=C1/C(=O)C=C[C@@H]1C/C=C\CCCC(=O)OC`, the growth was 16.6%.

In the case of `COc1ccc2c(c1)c(-c1nonc1-c1cn(C)c3ccc(OC)cc13)cn2C`, the growth was 26.3%.

As for `C=C1C(=O)O[C@H]2[C@H]1CC/C(COC(=O)/C=C\C(=O)NCc1ccc(Cn3c(=O)sn(-c4ccccc4)c3=O)cc1)=C\CC[C@@]1(C)O[C@@H]21`, the growth was 85%.

`Cc1nn(-c2ccccc2)c(/N=C/N(C)C)c1/C=C/C(=O)c1ccc(Cl)cc1`: the growth is 88.3%.

For `C#CC#CC#CC#CC#CC#CC#CC#CCC1OCC(COC(=O)O[C@@H](C(=O)O[C@H]2C[C@@]3(O)[C@@H](OC(=O)c4ccccc4)[C@@H]4[C@]5(OC(C)=O)CO[C@@H]5C[C@H](O)[C@@]4(C)C(=O)[C@H](OC(C)=O)C(=C2C)C3(C)C)[C@@H](NC(=O)c2ccccc2)c2ccccc2)O1` (stereo not given in full), the growth is 22.3%.

As to `COc1ccc(/C=C/C(=O)c2cc3c(N)c(C(=O)Nc4ccc(OC)cc4)sc3nc2C)cc1`, the growth was 21.8%.

Turning to `N=C(N)c1ccc(-c2ccc(-c3ccc(Cl)cc3)o2)o1`, the growth is -67.4% (active).

With `COc1ccc(-c2nnc(SCC(=O)Nc3ccc(/C(C)=N\O)cc3)n2-c2ccccc2)cc1OC`, the growth was 82.8%.

`Cc1ccc(-c2nc(C#N)c(S(=O)(=O)NCCO)o2)cc1`: the growth was 60.3%.

For `N#CC(C#N)N=Nc1ccc(Cl)cc1Cl`, the growth was 69.6%.

`C=CCOC(=O)C1=C(C)NC(=O)NC1c1c(Cl)n(C)c2ccccc12` (stereo not given): the growth is 90.3%.

`CCCCCCCCn1ccc2cc(NC(=O)Cn3cc(CN4CCCCCC4)nn3)ccc21`: the growth was -70.9% (active).

Consider `O=C(CN1C(=O)NC2NC(=O)NC21)N/N=C/c1ccc(Cl)cc1Cl` (stereo not given), for which the growth is 99%.

On to `COc1cc(C2=NN(C(C)=O)C(c3ccc(N(C)C)cc3)C2)cc(OC)c1OC` (stereo not given), for which the growth was 87.9%.

`COc1cccc(/C=C/C(=O)c2cc3c(N)c(C(=O)Nc4cccc(Cl)c4C)sc3nc2C)c1`: the growth is 1.73% (active).

With `CCCn1c(=S)sc2c1nc(C)n1c(Nc3ccccc3)nnc21`, the growth is 32.3%.

On to `OC(c1ccccc1)(c1ccccc1)c1ccccc1-c1ccccc1`, for which the growth was 79.2%.

Source of the values: PubChem BioAssay (NCI).
